This passage reports inhibition results from PubChem BioAssay AID1445 (SRMLSC, 2008).

For orientation: inhibition means the drop in the measured response relative to a control, in per cent.

Among all 220,000 compounds or so, about 910 (0.41%) were called active. The sample holds actives, similar compounds and a random draw of the others, so the mix is not that of the screen. Potency and affinity values are given separately. A number with no mark means an inactive call.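 The calls were made as follows: active = primary inhibition above the hit cutoff, then over 50% inhibition at one or more dose response concentrations (cut at about 23% in these data, passing the limit was not always enough); inconclusive = conflicting primary data, or primary hits not chosen for dose response; inactive = low primary inhibition, or under 50% at every dose.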

Aminopeptidase N (Plasmodium falciparum (isolate 3D7)), sequence (O96935 whole entry, looked up): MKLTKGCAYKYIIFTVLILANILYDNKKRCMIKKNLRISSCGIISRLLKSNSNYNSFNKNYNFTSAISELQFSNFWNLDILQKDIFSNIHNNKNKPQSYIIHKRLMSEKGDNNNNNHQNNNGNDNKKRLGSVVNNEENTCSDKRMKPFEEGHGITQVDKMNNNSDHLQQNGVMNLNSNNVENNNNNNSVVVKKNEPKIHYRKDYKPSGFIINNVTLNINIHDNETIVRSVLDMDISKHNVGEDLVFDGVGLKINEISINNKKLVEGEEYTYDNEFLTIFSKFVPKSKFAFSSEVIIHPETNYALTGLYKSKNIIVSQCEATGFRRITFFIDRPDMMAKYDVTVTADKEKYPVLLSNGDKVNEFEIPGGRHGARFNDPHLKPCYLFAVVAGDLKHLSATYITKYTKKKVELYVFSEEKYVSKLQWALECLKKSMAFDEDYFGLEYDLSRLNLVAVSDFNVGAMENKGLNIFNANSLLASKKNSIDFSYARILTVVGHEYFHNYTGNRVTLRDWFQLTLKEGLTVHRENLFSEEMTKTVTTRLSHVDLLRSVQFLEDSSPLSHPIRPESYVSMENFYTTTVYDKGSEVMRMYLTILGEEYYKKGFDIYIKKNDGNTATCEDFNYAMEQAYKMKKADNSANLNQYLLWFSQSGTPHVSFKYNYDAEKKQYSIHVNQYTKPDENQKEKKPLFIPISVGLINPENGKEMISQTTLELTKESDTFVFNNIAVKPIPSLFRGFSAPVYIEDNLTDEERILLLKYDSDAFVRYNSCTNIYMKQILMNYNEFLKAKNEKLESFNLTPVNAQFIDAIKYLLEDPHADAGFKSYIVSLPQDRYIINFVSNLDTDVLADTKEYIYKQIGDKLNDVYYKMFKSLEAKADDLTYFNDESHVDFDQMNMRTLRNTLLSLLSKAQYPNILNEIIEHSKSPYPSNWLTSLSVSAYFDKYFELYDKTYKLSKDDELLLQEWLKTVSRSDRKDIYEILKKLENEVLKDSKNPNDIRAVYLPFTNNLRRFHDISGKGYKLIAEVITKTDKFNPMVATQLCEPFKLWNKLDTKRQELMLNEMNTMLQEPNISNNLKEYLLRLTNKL

This assay concerns the target Aminopeptidase N (Plasmodium falciparum (isolate 3D7)) (UniProt O96935). Nature of the assay: malaria alanyl aminopeptidase activity blockers – biochemical, fluorogenic H-Leu-NHMec substrate, 1536-well (AID 1445).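 Also: plate controls were DMSO full reaction for no effect and no enzyme background for full effect.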 Conditions: recombinant M1AAP, H-Leu-NHMec fluorogenic kinetic assay; at 30 µM, stronger effect = higher value unless noted.
As for `Cc1ccc(-c2noc(CN(C(=O)C(c3ccccc3)c3ccccc3)C(C)C)n2)cc1`, the inhibition was 5.44%.

Turning to `Cc1cc2cc(CN(Cc3ccco3)S(=O)(=O)c3c(C)ccc4nsnc34)c(=O)[nH]c2cc1C`, the inhibition is 12.1%.

On to `CS(=O)(=O)N(CC(=O)Nc1ccccc1Cl)c1ccc(Cl)cc1`, for which the inhibition was 4.49%.

`CC(=O)Nc1ccc(-c2csc(N/N=C(/C)c3ccccc3)n2)cc1`: the inhibition is 11.9%.

In the case of `COc1ccc(N2CCN(C(=O)CN3C(=O)C4CC=CCC4C3=O)CC2)cc1` (stereo not drawn), the inhibition was -0.46%.

Consider `CC(=O)NS(=O)(=O)c1ccc(N=c2ssc3c2-c2cc(C)c(C)cc2NC3(C)C)cc1`, for which the inhibition is 13.3%.

Turning to `Cc1ccc(NC(=O)N2CCN(S(=O)(=O)c3ccccc3)CC2)cc1`, the inhibition was -1.89%.

Turning to `CCCCCCC(=O)N/N=C(\C)Cc1ccccc1`, the inhibition was -0.14%.

In the case of `CCOC(=O)c1c(C)oc2ccc(NS(=O)(=O)c3ccc(C(=O)O)cc3)cc12`, the inhibition is 10.2%.

For `Cc1cccc(C(=O)Oc2ccc(/C=N/NC(=O)c3ccccc3O)cc2)c1`, the inhibition is 3.44%.

Turning to `Cc1ccc(C(=O)Nc2nc(=O)n(C(=O)c3ccccc3C)s2)cc1`, the inhibition is 4.83%.

On to `COc1cc2c(cc1OC)-c1cc(Nc3ccc4c(c3)OCCO4)nc(=O)n1CC2`, for which the inhibition is 24.9% (active).

In the case of `O=[N+]([O-])c1ccc(-c2ccc(/C=N/c3c(-c4ccco4)nc4ccccn34)o2)cc1`, the inhibition is 27.6% (active).

For the compound `COc1cc2c(cc1NC(=O)c1cc(-c3ccncc3)nc3ccc(C)cc13)oc1ccccc12`, the inhibition was 0.05%.

Consider `CC1C/C(=N/Nc2ccc([N+](=O)[O-])cc2[N+](=O)[O-])CC(C)(C)C1` (stereo not drawn), for which the inhibition was -1.42%.

For the compound `CCC1=NN2C(=N)/C(=C\c3cccn3-c3cccc(Cl)c3)C(=O)N=C2S1`, the inhibition is 7.8%.

As for `CC(C)CSC1=NSC2=NC(=O)/C(=C\c3ccccc3)C(=N)N12`, the inhibition is -10%.

On to `O=C(NCc1ccco1)C1CCN(S(=O)(=O)c2cccc3cccnc23)CC1`, for which the inhibition is 0.35%.

Consider `Cc1cc(C(=O)COC(=O)c2ccc(N)c([N+](=O)[O-])c2)c(C)n1-c1ccc2c(c1)OCO2`, for which the inhibition was 4.88%.

As to `O=C(N/N=C/c1cccc([N+](=O)[O-])c1)C1COc2ccccc2O1` (stereo not drawn), the inhibition is -7.31%.

As for `CC(C)CNS(=O)(=O)c1ccc(CCC(=O)Nc2ccc3c(c2)OCCO3)cc1`, the inhibition was 9.09%.

Consider `COc1ccc(C2CC(=O)NC3=C2C(=O)CCC3)cc1Cl` (stereo not drawn), for which the inhibition is -1.4%.

For the compound `Cc1cc(NC(=O)Nc2cccs2)no1`, the inhibition was 6.28%.

Consider `CN1c2ccsc2C(O)=C(C(=S)Nc2ccccc2)S1(=O)=O`, for which the inhibition is 7.91%.

Turning to `NS(=O)(=O)c1ccc(CCNC(=O)CN2CCCCC2)cc1`, the inhibition was -1.82%.

Consider `COc1cc(S(=O)(=O)NCc2cccnc2)c(OC)cc1Br`, for which the inhibition was -4.04%.

For the compound `COc1ccc(C(=O)NC2CCN(C(=S)NCc3ccco3)CC2)cc1`, the inhibition was 4.73%.

In the case of `CCCCCCCCC[n+]1cccc2c3ccccc3ccc21`, the inhibition is 18.5%.
